The values below come from PubChem BioAssay (NCI).

Where “and” joins values, the source holds several entries; their conditions need not be identical. Identical values can stand only once. Compounds without any hit were thinned out: in the full panel of roughly 83,000, 20% have a hit.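 Cells were grown in 96-well plates and exposed to the test compound at a single concentration for 48 hours; results are reported as percent growth, with values below 10 considered active.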 Values without a mark were called inactive. Calls of active or inactive are those of the source.

Among the test systems are NCI-H23 lung; NCI-H322M lung; HOP-62 NSCLC; NCI-H460 lung; NCI-H522 lung; 786-0 renal; COLO 205 colon; DU-145 prostate; K-562 leukemia; MALME-3M melanoma; MDA-MB-231 breast; SF-268 CNS; SF-295 CNS; SF-539 CNS; UACC-257 melanoma; M14 melanoma; NCI-H226 lung; HOP-92 NSCLC; A549/ATCC NSCLC; RXF 393 renal.
Common to all, as to test: NCI-60 one-dose screen, 48 h (100 = growth as untreated, 0 = no growth, -100 = all killed)
Common to all, as to conditions: 10 µM unless noted

On to `Cc1cc[n+](CCc2ccccc2)cc1`, for which the growth was 90.5% and 111% in the assay with NCI-H23 lung; 96% and 96.5% in the assay with NCI-H322M lung; 87.9% and 114% in the assay with HOP-62 NSCLC; 110% and 103% in the assay on NCI-H460 lung; 94.8% and 85.5% in the assay with NCI-H522 lung; 89.7% and 100% with 786-0 renal. The growth with COLO 205 colon was 127% and 119%; in the assay with DU-145 prostate, 95.3% and 115%; in the assay on K-562 leukemia, 85.7% and 89.1%; in the assay on MALME-3M melanoma, 75.4% and 88.6%; in the assay with MDA-MB-231 breast, 115% and 117%; with SF-268 CNS, 98.6% and 108%. For the same compound, the growth in the assay on SF-295 CNS is 111% and 97.7%; in the assay with SF-539 CNS, 97.5% and 107%; in the assay with UACC-257 melanoma it was 103% and 95%; with M14 melanoma, 97.2% and 105%.
On to `N#CC(C#N)=Cc1cccc(F)c1`, for which the growth with NCI-H23 lung was 102%; in the assay with NCI-H226 lung, 103%; in the assay on HOP-62 NSCLC, 95.2%; in the assay with HOP-92 NSCLC it was 130%; with NCI-H522 lung it was 99.4%; in the assay on A549/ATCC NSCLC, 100%. Further, the growth in the assay on 786-0 renal was 103%; with COLO 205 colon, 115%; with DU-145 prostate, 105%; with K-562 leukemia it was 96.8%; in the assay on MALME-3M melanoma it was 110%; in the assay on MDA-MB-231 breast, 109%. Also, the growth is 110% with RXF 393 renal; 99.7% in the assay with SF-268 CNS; 105% in the assay with SF-295 CNS; 105% in the assay with SF-539 CNS; 107% in the assay on UACC-257 melanoma; 107% with M14 melanoma.
Consider `O=S(OO)c1cc(Cl)c(O)c(Cl)c1` (centres undefined), for which the growth is 101% in the assay with NCI-H23 lung; 109% in the assay with NCI-H226 lung; 105% in the assay with HOP-62 NSCLC; 102% with NCI-H460 lung; 92.1% with HOP-92 NSCLC; 102% in the assay on NCI-H522 lung. The growth in the assay with A549/ATCC NSCLC is 94.7%; with 786-0 renal, 97.1%; with COLO 205 colon, 117%; in the assay on DU-145 prostate, 113%; in the assay on K-562 leukemia, 107%; with MALME-3M melanoma it was 115%. The growth was 110% in the assay with MDA-MB-231 breast; 106% with RXF 393 renal; 103% with SF-268 CNS; 94.3% with SF-295 CNS; 95.7% in the assay with SF-539 CNS; 99.6% in the assay on UACC-257 melanoma. Besides, the growth in the assay on M14 melanoma is 107%.
Turning to `Cc1c2ccncc2c(C)c2c1[nH]c1ccccc12`, the growth in the assay on NCI-H23 lung was -79.5% (active); with NCI-H226 lung it was -0.884% (active); with NCI-H522 lung it was -50.6% (active); in the assay with A549/ATCC NSCLC it was -65.4% (active); in the assay on 786-0 renal it was -95.9% (active); in the assay on COLO 205 colon, -87.1% (active). The growth with DU-145 prostate was -97.8% (active); in the assay with K-562 leukemia, 3.9% (active); with MALME-3M melanoma, -77.8% (active); in the assay with MDA-MB-231 breast, -68.9% (active); with RXF 393 renal, -87.3% (active); in the assay on SF-268 CNS, -77.1% (active). In addition, the growth was -84.7% (active) in the assay with SF-295 CNS, -93.6% (active) in the assay on SF-539 CNS, -62.1% (active) in the assay with UACC-257 melanoma and -89.9% (active) with M14 melanoma.
Consider `COc1ccn(C)c(=O)c1C#N`, for which the growth is 105% in the assay with NCI-H23 lung; 91.6% with NCI-H226 lung; 83.5% in the assay with HOP-62 NSCLC; 108% in the assay with NCI-H460 lung; 116% in the assay with HOP-92 NSCLC; 66.5% in the assay on NCI-H522 lung. Further, the growth in the assay on A549/ATCC NSCLC is 83.7%; with 786-0 renal, 104%; in the assay with COLO 205 colon, 95.9%; with DU-145 prostate, 106%; in the assay with K-562 leukemia, 105%; in the assay with MALME-3M melanoma it was 106%. For the same compound, the growth is 90.7% in the assay on MDA-MB-231 breast; 107% in the assay with RXF 393 renal; 94.3% in the assay on SF-268 CNS; 101% in the assay with SF-295 CNS; 87% with UACC-257 melanoma; 102% in the assay on M14 melanoma.
For `CN1CCC2(CC1)C(C#N)C(=O)NC(=O)C2C#N` (centres undefined), the growth in the assay with NCI-H226 lung is 96.1%; in the assay with HOP-62 NSCLC, 94.3%; in the assay with NCI-H460 lung it was 106%; in the assay with HOP-92 NSCLC it was 109%; in the assay on NCI-H522 lung it was 110%; in the assay with A549/ATCC NSCLC, 95.9%. In addition, the growth in the assay on 786-0 renal is 104%; in the assay with COLO 205 colon it was 109%; with DU-145 prostate, 112%; in the assay with K-562 leukemia it was 94.5%; in the assay on MALME-3M melanoma, 107%; in the assay on MDA-MB-231 breast, 101%. In addition, the growth in the assay on RXF 393 renal is 104%; in the assay with SF-268 CNS, 107%; in the assay on SF-295 CNS it was 94.1%; in the assay with SF-539 CNS, 94.9%; in the assay with UACC-257 melanoma, 90.7%; in the assay with M14 melanoma, 107%.
In the case of `CC[C@H](C)[C@H](NC(=O)CN(C)C)C(=O)N(C)[C@H](C[C@@H](OC(C)=O)c1nc(C(=O)NC23C4C5C2C2C3C4C52C(=O)OC)cs1)C(C)C` (some centres undefined), the growth was 21.3% in the assay with NCI-H23 lung; 31.7% in the assay on NCI-H226 lung; 19.4% with HOP-62 NSCLC; 3.35% (active) with NCI-H460 lung; 66.1% in the assay on HOP-92 NSCLC; 24.1% in the assay with NCI-H522 lung. Besides, the growth in the assay with A549/ATCC NSCLC is 21.3%; in the assay with 786-0 renal it was 31.3%; in the assay on COLO 205 colon, -7.69% (active); with DU-145 prostate, 2.37% (active); in the assay on K-562 leukemia, 7.65% (active); with MALME-3M melanoma, 35.1%. In addition, the growth in the assay with MDA-MB-231 breast is 1.39% (active); in the assay on RXF 393 renal it was 2.8% (active); with SF-268 CNS, 21.1%; in the assay on SF-295 CNS it was 9.98% (active); in the assay on SF-539 CNS it was -1.99% (active); in the assay on UACC-257 melanoma it was 49.2%. Moreover, the growth in the assay on M14 melanoma is -35.8% (active).
